Test results taken from the supplement of paper PMC10849652.
Of roughly 8,800 targets only a part is listed; those with a hit were picked by preference. About 0.5% of all pairs of compound and target were hits.

How the values were obtained:
Assay in all cases: log2 fold change, soluble protein after heating vs DMSO (PISA); higher = thermal stabilisation; K562 lysate, 10 uM; active = over 0.2 and 3.5 SD of the protein, either way, in both replicates (recomputed)
ibrutinib = compound: C=CC(=O)N1CCC[C@@H](n2nc(-c3ccc(Oc4ccccc4)cc3)c3c(N)ncnc32)C1 [ibrutinib]
In short: (§1)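 A 30 min treatment with 10 μM compound was applied to crude K562 extract at 1 mg/mL protein in PBS pH 7.4 with 1 mM MgCl2. Heating for 3 min spanned 48°C-58°C, after which aliquots were pooled, adjusted to 0.5% NP-40 at 4°C and spun at 21,000xg for 90 min. TMTpro 16plex LC-MS/MS of the supernatant, with channel sums equalised, gave values recorded as log-two fold change in thermal stability against solvent controls, from duplicates.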

[1] = compound: CC(=O)c1cnc2ccc(-c3cc(Cl)c(O)c(Cl)c3)nc2c1N[C@H]1CC[C@H](CN(C)C)CC1
In short: as §1

ralimetinib = compound: CC(C)(C)Cn1c(N)nc2ccc(-c3[nH]c(C(C)(C)C)nc3-c3ccc(F)cc3)nc21 [ralimetinib]
In short: as §1

[2] = compound: CC(C)(O)CC(=O)NCCn1ccc2ncnc(Nc3ccc(Oc4cccc(C(F)(F)F)c4)c(Cl)c3)c21
In short: as §1

[3] = compound: CC(C)C1=C2N=C(C=C(N2N=C1)NCC3=CC=CC=C3)NCCCCCCN
In short: as §1

[4] = compound: CC1=C(C(CC(=O)N1)C2=CC=C(C=C2)C(F)(F)F)C(=O)NC3=C(C=C4C(=C3)C=NN4)F
In short: as §1

[5] = compound: CC1=C(C2=C(C=C1)C(=O)C3=CC=CC=C3N2CCCN)C
In short: as §1

[6] = compound: CC1=C(C=C(C=C1)NC(=O)C2=CC(=CC=C2)C(C)(C)C#N)NC3=CC4=C(C=C3)N=CN(C4=O)C
In short: as §1

[7] = compound: CC1=C(C=C(C=C1)NC(=O)C2=CC(=CC=C2)N(C)C)NC(=O)C3=CC=C(C=C3)O
In short: as §1

[8] = compound: CC1=CC=C(C=C1)SC2=C3C=C(SC3=CN=C2)C(=O)N
In short: as §1

vemurafenib = compound: CCCS(=O)(=O)Nc1ccc(F)c(C(=O)c2c[nH]c3ncc(-c4ccc(Cl)cc4)cc23)c1F [vemurafenib]
In short: as §1

[9] = compound: CCCS(=O)(=O)Nc1ccc(F)c(C(=O)c2c[nH]c3ncc(Cl)cc23)c1F
In short: as §1

barasertib = compound: CCN(CCCOc1ccc2c(Nc3cc(CC(=O)Nc4cccc(F)c4)[nH]n3)ncnc2c1)CCOP(=O)(O)O [barasertib]
In short: as §1

[10] = compound: CC[C@@H]1C(=O)N(C)c2cnc(Nc3ccc(C(=O)NC4CCN(C)CC4)cc3OC)nc2N1C1CCCC1
In short: as §1

volasertib = compound: CC[C@@H]1C(=O)N(C)c2cnc(Nc3ccc(C(=O)N[C@H]4CC[C@H](N5CCN(CC6CC6)CC5)CC4)cc3OC)nc2N1C(C)C [volasertib]
In short: as §1

[11] = compound: CCn1c(C(=O)N(C2CC2)C2CC2)cc2c3c(ncn3C)c(Nc3cc(C)n(C)n3)nc21
In short: as §1

[12] = compound: CCn1cc(-c2ccnc3[nH]c(-c4cccc(CN(C)C)c4)cc23)c(-c2ccc(NC(=O)N(C)C)cc2)n1
In short: as §1

[13] = compound: CN1CCC(CNc2ccc3ncc(-c4cccc(OC(F)(F)F)c4)n3n2)CC1
In short: as §1

saracatinib = compound: CN1CCN(CCOc2cc(OC3CCOCC3)c3c(Nc4c(Cl)ccc5c4OCO5)ncnc3c2)CC1 [saracatinib]
In short: as §1

sotrastaurin = compound: CN1CCN(c2nc(C3=C(c4c[nH]c5ccccc45)C(=O)NC3=O)c3ccccc3n2)CC1 [sotrastaurin]
In short: as §1

UniProt Q15233, sequence (Q15233 whole entry, looked up): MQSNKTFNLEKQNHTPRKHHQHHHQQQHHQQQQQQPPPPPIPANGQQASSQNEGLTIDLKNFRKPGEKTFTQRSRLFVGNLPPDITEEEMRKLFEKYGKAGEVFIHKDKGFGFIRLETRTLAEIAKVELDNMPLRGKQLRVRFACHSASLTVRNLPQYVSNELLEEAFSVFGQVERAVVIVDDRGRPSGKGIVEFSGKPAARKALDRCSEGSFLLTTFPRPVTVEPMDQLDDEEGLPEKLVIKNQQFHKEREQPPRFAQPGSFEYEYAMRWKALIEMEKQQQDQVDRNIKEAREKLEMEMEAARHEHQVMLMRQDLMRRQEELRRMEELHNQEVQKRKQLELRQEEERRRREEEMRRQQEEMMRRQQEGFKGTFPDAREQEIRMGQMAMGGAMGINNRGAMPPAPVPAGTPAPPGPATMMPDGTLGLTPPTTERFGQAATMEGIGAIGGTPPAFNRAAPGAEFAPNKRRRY
UniProt Q15021, sequence (Q15021 whole entry, looked up): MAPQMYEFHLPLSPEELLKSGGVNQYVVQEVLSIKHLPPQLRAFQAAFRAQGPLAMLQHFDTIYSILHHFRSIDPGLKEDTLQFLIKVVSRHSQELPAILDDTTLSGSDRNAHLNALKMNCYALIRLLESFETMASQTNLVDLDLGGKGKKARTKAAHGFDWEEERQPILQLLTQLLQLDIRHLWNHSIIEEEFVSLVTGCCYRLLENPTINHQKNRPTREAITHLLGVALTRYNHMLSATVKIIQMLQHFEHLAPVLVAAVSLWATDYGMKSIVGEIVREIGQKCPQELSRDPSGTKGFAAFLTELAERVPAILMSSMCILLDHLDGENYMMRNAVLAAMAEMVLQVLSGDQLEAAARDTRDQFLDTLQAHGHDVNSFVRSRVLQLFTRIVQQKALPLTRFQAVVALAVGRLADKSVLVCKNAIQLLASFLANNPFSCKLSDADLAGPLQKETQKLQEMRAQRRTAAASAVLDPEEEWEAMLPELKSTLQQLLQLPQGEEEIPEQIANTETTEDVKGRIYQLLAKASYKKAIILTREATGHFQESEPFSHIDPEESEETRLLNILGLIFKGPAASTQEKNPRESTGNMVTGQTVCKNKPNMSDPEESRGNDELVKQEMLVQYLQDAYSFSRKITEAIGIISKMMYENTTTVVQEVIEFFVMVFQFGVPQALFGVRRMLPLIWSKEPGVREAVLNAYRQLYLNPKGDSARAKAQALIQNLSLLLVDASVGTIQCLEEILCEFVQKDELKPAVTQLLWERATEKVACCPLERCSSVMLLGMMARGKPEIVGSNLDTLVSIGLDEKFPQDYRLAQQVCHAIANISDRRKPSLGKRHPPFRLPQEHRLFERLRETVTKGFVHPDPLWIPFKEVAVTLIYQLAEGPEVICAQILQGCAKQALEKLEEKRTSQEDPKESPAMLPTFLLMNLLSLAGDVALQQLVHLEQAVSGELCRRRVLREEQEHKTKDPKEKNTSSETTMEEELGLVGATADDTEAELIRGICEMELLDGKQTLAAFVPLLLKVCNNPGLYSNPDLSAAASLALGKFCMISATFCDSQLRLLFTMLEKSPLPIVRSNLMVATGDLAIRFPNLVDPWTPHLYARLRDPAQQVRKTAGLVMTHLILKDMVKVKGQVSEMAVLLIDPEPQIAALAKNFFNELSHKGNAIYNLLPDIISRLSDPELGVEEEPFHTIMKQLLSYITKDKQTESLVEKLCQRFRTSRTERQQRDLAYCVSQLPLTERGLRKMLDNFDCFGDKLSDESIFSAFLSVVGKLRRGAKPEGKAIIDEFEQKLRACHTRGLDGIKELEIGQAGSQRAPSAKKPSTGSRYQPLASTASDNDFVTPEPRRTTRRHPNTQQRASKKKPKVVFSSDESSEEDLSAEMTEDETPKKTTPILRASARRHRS
UniProt Q8TD19, sequence (Q8TD19 whole entry, looked up): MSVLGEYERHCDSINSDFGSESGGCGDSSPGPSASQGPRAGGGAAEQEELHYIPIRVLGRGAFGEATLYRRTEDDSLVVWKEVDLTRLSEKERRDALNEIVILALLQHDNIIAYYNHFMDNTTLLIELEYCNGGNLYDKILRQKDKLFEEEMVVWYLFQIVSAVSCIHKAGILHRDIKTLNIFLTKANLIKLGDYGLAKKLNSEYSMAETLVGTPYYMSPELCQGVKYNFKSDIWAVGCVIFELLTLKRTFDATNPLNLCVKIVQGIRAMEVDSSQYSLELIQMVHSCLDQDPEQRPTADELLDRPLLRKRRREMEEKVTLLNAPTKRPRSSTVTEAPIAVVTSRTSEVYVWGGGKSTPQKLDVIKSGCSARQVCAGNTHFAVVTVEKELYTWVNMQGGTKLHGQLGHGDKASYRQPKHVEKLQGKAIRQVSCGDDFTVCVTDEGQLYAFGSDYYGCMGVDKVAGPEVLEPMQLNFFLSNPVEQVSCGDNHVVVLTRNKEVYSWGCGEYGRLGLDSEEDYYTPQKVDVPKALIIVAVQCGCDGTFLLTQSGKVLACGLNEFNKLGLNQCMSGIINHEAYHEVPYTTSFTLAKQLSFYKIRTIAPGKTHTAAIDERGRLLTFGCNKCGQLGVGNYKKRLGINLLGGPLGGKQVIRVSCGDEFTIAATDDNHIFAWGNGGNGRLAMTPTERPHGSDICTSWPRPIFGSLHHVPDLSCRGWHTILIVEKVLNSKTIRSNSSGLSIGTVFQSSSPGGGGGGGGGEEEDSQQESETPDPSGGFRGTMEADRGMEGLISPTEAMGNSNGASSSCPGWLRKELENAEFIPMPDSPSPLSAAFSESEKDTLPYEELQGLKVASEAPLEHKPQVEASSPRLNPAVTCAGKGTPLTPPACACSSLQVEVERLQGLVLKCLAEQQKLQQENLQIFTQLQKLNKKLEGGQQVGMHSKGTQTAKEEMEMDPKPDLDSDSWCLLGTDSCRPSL
UniProt P04150, sequence (P04150 whole entry, looked up): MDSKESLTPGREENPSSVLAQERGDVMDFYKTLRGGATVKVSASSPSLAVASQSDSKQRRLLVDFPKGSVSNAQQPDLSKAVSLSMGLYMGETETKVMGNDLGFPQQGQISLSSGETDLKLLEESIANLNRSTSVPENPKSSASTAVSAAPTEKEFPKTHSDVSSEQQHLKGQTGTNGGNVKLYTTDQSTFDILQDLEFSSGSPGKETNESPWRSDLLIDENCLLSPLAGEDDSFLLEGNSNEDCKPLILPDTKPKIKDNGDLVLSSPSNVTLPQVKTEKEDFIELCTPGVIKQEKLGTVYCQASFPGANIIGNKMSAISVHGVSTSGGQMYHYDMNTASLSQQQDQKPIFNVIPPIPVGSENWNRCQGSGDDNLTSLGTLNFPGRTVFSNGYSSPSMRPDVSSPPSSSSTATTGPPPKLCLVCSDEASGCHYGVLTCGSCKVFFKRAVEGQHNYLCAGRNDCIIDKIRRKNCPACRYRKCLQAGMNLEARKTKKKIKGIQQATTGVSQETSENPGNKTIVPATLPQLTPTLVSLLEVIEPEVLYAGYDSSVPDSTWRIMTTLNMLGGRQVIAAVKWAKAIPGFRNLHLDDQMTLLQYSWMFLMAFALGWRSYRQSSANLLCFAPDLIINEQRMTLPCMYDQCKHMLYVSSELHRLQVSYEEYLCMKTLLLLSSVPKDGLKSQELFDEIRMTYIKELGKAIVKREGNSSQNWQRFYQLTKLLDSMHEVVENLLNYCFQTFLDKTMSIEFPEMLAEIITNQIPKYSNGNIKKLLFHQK
UniProt Q96I59, sequence (Q96I59 whole entry, looked up): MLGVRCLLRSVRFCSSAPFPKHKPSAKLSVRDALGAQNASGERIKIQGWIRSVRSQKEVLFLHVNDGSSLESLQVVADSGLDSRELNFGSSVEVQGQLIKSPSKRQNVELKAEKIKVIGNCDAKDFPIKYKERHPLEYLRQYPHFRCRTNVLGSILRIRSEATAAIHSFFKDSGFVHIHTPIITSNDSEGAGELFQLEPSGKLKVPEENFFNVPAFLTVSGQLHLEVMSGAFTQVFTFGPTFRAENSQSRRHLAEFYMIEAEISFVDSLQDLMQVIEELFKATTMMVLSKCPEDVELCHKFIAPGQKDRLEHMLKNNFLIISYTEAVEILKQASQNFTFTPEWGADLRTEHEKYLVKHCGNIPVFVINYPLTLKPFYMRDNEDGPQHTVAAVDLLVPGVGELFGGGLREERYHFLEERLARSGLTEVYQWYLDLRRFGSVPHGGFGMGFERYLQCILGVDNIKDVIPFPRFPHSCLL
UniProt Q9H857, sequence (Q9H857 whole entry, looked up): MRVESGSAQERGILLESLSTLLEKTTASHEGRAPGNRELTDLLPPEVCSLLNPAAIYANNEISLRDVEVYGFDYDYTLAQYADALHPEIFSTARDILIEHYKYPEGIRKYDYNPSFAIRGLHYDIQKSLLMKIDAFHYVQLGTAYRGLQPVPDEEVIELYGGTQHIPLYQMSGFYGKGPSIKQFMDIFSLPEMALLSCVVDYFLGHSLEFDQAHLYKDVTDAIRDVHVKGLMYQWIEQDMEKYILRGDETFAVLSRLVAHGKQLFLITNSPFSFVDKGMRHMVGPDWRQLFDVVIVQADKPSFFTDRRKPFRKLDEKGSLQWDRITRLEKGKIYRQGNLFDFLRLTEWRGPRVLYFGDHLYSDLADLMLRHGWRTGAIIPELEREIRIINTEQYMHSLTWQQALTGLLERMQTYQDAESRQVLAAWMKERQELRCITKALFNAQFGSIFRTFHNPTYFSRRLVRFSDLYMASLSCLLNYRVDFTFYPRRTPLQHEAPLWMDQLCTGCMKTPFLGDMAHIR
UniProt Q9HBL8, sequence (Q9HBL8 whole entry, looked up): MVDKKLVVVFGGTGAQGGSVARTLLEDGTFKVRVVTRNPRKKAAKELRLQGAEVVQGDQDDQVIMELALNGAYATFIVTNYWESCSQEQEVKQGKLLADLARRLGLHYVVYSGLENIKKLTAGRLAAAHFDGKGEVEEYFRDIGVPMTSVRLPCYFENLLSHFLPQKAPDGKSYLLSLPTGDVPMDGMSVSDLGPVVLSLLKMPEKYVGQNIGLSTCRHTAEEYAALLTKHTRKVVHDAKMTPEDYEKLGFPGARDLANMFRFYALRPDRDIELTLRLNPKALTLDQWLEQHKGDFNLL

| Target | log2 fold change (ibrutinib) | log2 fold change [1] | log2 fold change (ralimetinib) | log2 fold change [2] | log2 fold change [3] | log2 fold change [4] | log2 fold change [5] | log2 fold change [6] | log2 fold change [7] | log2 fold change [8] | log2 fold change (vemurafenib) | log2 fold change [9] | log2 fold change (barasertib) | log2 fold change [10] | log2 fold change (volasertib) | log2 fold change [11] | log2 fold change [12] | log2 fold change [13] | log2 fold change (saracatinib) | log2 fold change (sotrastaurin) |
| --- | --- | --- | --- | --- | --- | --- | --- | --- | --- | --- | --- | --- | --- | --- | --- | --- | --- | --- | --- | --- |
| NARS2 (UniProt Q96I59) | 0.01 (inactive) | 0.009 (inactive) | 0.009 (inactive) | 0.003 (inactive) | -0.001 (inactive) | 0.017 (inactive) | -0.024 (inactive) | -0.007 (inactive) | 0.045 (inactive) | 0.038 (inactive) | 0.022 (inactive) | 0.028 (inactive) | 0 (inactive) | -0.025 (inactive) | -0.067 (inactive) | 0.041 (inactive) | -0.091 (inactive) | 0.027 (inactive) | 0.001 (inactive) | -0.024 (inactive) |
| NEK9 (UniProt Q8TD19) | 0.005 (inactive) | 0.027 (inactive) | 0.055 (inactive) | 0 (inactive) | 0.01 (inactive) | 0.006 (inactive) | -0.01 (inactive) | 0.012 (inactive) | 0.009 (inactive) | 0.016 (inactive) | -0.001 (inactive) | 0.054 (inactive) | -0.008 (inactive) | 0.004 (inactive) | -0.01 (inactive) | 0.004 (inactive) | -0.046 (inactive) | 0.048 (inactive) | 0.035 (inactive) | -0.016 (inactive) |
| NMRAL1 (UniProt Q9HBL8) | 0.122 (inactive) | 0.021 (inactive) | 0.06 (inactive) | 0.012 (inactive) | -0.03 (inactive) | 0.047 (inactive) | -0.048 (inactive) | -0.01 (inactive) | -0.016 (inactive) | 0 (inactive) | -0.03 (inactive) | -0.023 (inactive) | 0.178 (inactive) | 0.045 (inactive) | -0.046 (inactive) | 0.045 (inactive) | -0.092 (inactive) | 0.053 (inactive) | 0.011 (inactive) | -0.034 (inactive) |
| MTA2 (UniProt O94776) | -0.014 (inactive) | -0.023 (inactive) | 0.03 (inactive) | 0.021 (inactive) | 0.032 (inactive) | 0.011 (inactive) | 0.018 (inactive) | -0.008 (inactive) | 0.043 (inactive) | -0.009 (inactive) | 0.007 (inactive) | 0.018 (inactive) | 0.026 (inactive) | 0.03 (inactive) | -0.008 (inactive) | 0.025 (inactive) | -0.021 (inactive) | -0.031 (inactive) | 0.015 (inactive) | 0.042 (inactive) |
| NONO (UniProt Q15233) | -0.013 (inactive) | 0.006 (inactive) | 0.008 (inactive) | -0.002 (inactive) | 0.006 (inactive) | -0.006 (inactive) | -0.006 (inactive) | -0.016 (inactive) | 0.015 (inactive) | 0.014 (inactive) | -0.005 (inactive) | 0.018 (inactive) | -0.006 (inactive) | -0.032 (inactive) | -0.049 (inactive) | 0 (inactive) | 0.076 (inactive) | -0.043 (inactive) | 0.004 (inactive) | -0.015 (inactive) |
| NFAT5 isoform 5 (UniProt O94916) | -0.027 (inactive) | -0.029 (inactive) | -0.017 (inactive) | 0.129 (inactive) | 0.003 (inactive) | 0.112 (inactive) | -0.008 (inactive) | -0.081 (inactive) | -0.004 (inactive) | 0.032 (inactive) | 0.019 (inactive) | -0.007 (inactive) | -0.041 (inactive) | 0.043 (inactive) | -0.016 (inactive) | 0.042 (inactive) | -0.003 (inactive) | 0.044 (inactive) | 0.038 (inactive) | 0.044 (inactive) |
| NFKBIB (UniProt Q15653) | -0.034 (inactive) | -0.037 (inactive) | 0.048 (inactive) | -0.008 (inactive) | -0.029 (inactive) | -0.012 (inactive) | 0 (inactive) | 0.033 (inactive) | 0.06 (inactive) | -0.037 (inactive) | -0.058 (inactive) | 0.041 (inactive) | -0.059 (inactive) | 0.099 (inactive) | 0.068 (inactive) | -0.054 (inactive) | -0.535 (active) | 0.096 (inactive) | -0.013 (inactive) | -0.002 (inactive) |
| OSGEP (UniProt Q9NPF4) | -0.009 (inactive) | 0.02 (inactive) | 0.022 (inactive) | -0.03 (inactive) | -0.003 (inactive) | 0 (inactive) | 0.001 (inactive) | 0.012 (inactive) | -0.057 (inactive) | -0.002 (inactive) | 0.003 (inactive) | 0.026 (inactive) | 0.031 (inactive) | -0.059 (inactive) | -0.037 (inactive) | -0.03 (inactive) | -0.065 (inactive) | 0.026 (inactive) | -0.006 (inactive) | -0.008 (inactive) |
| MRPS31 (UniProt Q92665) | -0.01 (inactive) | -0.039 (inactive) | -0.006 (inactive) | -0.006 (inactive) | 0 (inactive) | -0.01 (inactive) | -0.071 (inactive) | -0.006 (inactive) | -0.022 (inactive) | -0.006 (inactive) | 0.043 (inactive) | -0.001 (inactive) | -0.011 (inactive) | 0.041 (inactive) | -0.004 (inactive) | -0.026 (inactive) | -0.046 (inactive) | 0.034 (inactive) | 0.014 (inactive) | 0.021 (inactive) |
| PARD3 (UniProt Q8TEW0) | 0.026 (inactive) | 0.134 (inactive) | -0.017 (inactive) | -0.011 (inactive) | 0.001 (inactive) | 0.011 (inactive) | 0.006 (inactive) | 0.116 (inactive) | 0.01 (inactive) | -0.068 (inactive) | 0.145 (inactive) | -0.017 (inactive) | -0.123 (inactive) | -0.009 (inactive) | -0.016 (inactive) | -0.032 (inactive) | -0.147 (inactive) | -0.08 (inactive) | 0.016 (inactive) | 0.004 (inactive) |
| NCAPD2 (UniProt Q15021) | -0.019 (inactive) | -0.019 (inactive) | 0.03 (inactive) | -0.012 (inactive) | -0.031 (inactive) | 0.022 (inactive) | -0.003 (inactive) | 0.016 (inactive) | 0.036 (inactive) | -0.005 (inactive) | 0.025 (inactive) | 0.014 (inactive) | 0.016 (inactive) | -0.027 (inactive) | -0.057 (inactive) | 0.022 (inactive) | -0.037 (inactive) | -0.055 (inactive) | 0.006 (inactive) | 0.021 (inactive) |
| MSH3 (UniProt P20585) | 0 (inactive) | -0.017 (inactive) | 0.024 (inactive) | -0.037 (inactive) | -0.039 (inactive) | 0.023 (inactive) | -0.025 (inactive) | -0.018 (inactive) | -0.007 (inactive) | -0.005 (inactive) | -0.004 (inactive) | 0.048 (inactive) | -0.001 (inactive) | 0.036 (inactive) | -0.031 (inactive) | -0.034 (inactive) | -0.025 (inactive) | 0.031 (inactive) | 0.038 (inactive) | 0.039 (inactive) |
| NTPCR (UniProt Q9BSD7) | -0.004 (inactive) | 0.002 (inactive) | 0.014 (inactive) | 0 (inactive) | 0.022 (inactive) | 0.018 (inactive) | 0.014 (inactive) | -0.002 (inactive) | 0.066 (inactive) | -0.001 (inactive) | 0.055 (inactive) | -0.001 (inactive) | 0.016 (inactive) | 0.005 (inactive) | -0.066 (inactive) | 0.032 (inactive) | -0.038 (inactive) | -0.021 (inactive) | -0.009 (inactive) | 0.011 (inactive) |
| NT5DC2 isoform 2 (UniProt Q9H857) | 0 (inactive) | -0.066 (inactive) | -0.015 (inactive) | -0.026 (inactive) | 0 (inactive) | -0.002 (inactive) | -0.015 (inactive) | 0.008 (inactive) | 0.04 (inactive) | -0.025 (inactive) | 0 (inactive) | 0.069 (inactive) | 0.001 (inactive) | 0.011 (inactive) | -0.028 (inactive) | -0.01 (inactive) | 0.034 (inactive) | 0.03 (inactive) | -0.017 (inactive) | 0.117 (inactive) |
| NR3C1 isoform 3 (UniProt P04150) | -0.168 (inactive) | -0.019 (inactive) | -0.076 (inactive) | 0.04 (inactive) | 0.008 (inactive) | -0.031 (inactive) | 0.104 (inactive) | 0.024 (inactive) | -0.033 (inactive) | 0.055 (inactive) | -0.138 (inactive) | 0.027 (inactive) | -0.385 (inactive) | -0.086 (inactive) | -0.046 (inactive) | 0.001 (inactive) | 0.07 (inactive) | -0.081 (inactive) | 0.072 (inactive) | -0.016 (inactive) |
